Laboratory results reported in PubChem BioAssay.
A number with no mark means an inactive call. How the calls were made is not given here.

Molecular target: Pantothenate synthetase (Mycobacterium tuberculosis (strain ATCC 25618 / H37Rv)) (UniProt P9WIL5)
Test: Recombinant Mtb pantothenate synthetase (PanC) inhibitors, coupled enzyme, confirmatory (AID 375);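 further: 0% = full reaction with vehicle and 100% = no enzyme background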
Settings: coupled enzyme assay; at 10 µM, active compounds read high

Chain of Pantothenate synthetase (Mycobacterium tuberculosis (strain ATCC 25618 / H37Rv)) (P9WIL5 whole entry, looked up): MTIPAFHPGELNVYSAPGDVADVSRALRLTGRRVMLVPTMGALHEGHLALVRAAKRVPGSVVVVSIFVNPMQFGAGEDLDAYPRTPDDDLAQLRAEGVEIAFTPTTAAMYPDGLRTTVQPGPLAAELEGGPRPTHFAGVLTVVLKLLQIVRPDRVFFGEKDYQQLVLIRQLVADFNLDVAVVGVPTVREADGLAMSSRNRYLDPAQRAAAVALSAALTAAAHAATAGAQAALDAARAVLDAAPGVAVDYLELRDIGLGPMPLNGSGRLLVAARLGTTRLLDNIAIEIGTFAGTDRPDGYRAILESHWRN

Structure (SMILES)	inhibition [%]
CCOC(=O)C1=C(C)N(C)C(=O)NC1c1ccccc1OC (stereo not drawn)	0
CC1CNCCN1S(=O)(=O)c1cccc2cnccc12 (stereo not drawn)	5
CCOc1ccccc1C(=O)NCCCn1ccnc1	14
O=C(c1cccnc1)N1CCN(Cc2ccc3c(c2)OCO3)CC1	0
COc1ccc(N2CCN(CCNS(=O)(=O)c3cccc4nsnc34)CC2)cc1	2
CCN(CC)S(=O)(=O)c1ccc2[nH]cc(C(=O)NCCC3=CCCCC3)c(=O)c2c1	0
COC(=O)CCC(=O)Nc1ccc(S(=O)(=O)N2CCCCCC2)cc1	0
CS(=O)(=O)N(CC(=O)NCc1ccncc1)Cc1ccc(Cl)cc1	0
CC(COc1ccccc1)NC(C)C(O)c1ccc(O)cc1 (stereo not drawn)	0
O=C(NC(=O)c1cccc(F)c1)OC[C@@H]1CCCN2CCCC[C@H]12	0
O=C(c1ccc(Cl)cc1)C1CCN(C(=O)NC2CCCCC2)CC1	0
COc1ccc2oc(C)c(C(=O)Cn3ccnc3)c2c1	0
O=C(CSc1nnnn1C1CCCCC1)N1CCc2ccccc21	0
c1ccc2c(c1)Cn1c-2nc2ccccc21	0
O=C1c2ccccc2C(Nc2ccc(F)c(Cl)c2)N1Cc1ccco1 (stereo not drawn)	3
COc1ccccc1OCc1ccc(C(=O)NC(C)(C)C)o1	2
Cn1c(=O)oc2cc(S(=O)(=O)N3CCN(c4ccccn4)CC3)ccc21	0
CCc1nc(C)c(-c2ccccc2)c(=O)[nH]1	6
COc1cccc(C(=O)Nc2cc(NC(=O)c3ccco3)ccc2OC)c1	3
CCOC(=O)c1c(NC(=O)OC)sc(C(=O)N(C)C)c1C	1
O=C(CS(=O)CC(=O)Nc1cccc2c1CCCC2)Nc1ccc(F)cc1 (stereo not drawn)	0
O=C(NCCO)c1cc2ccccc2cc1O	0
CCCCC(=O)Nc1c(O)c2ccccc2[nH]c1=O	0
